# Reference: PubChem BioAssay (NCI)
# The panel holds about 79,000 compounds, 15% with a hit somewhere; the sample as a whole holds those more often. Values without a mark were called inactive. The source made the active and inactive calls. Cut-off read from the data, not from the text of the source: active = growth inhibition above about 70%; inactive = the rest.
# Tests used:
# [1] = NCI Yeast Anticancer Drug Screen. Data for the rad50 strain (AID 155);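 note: 0% = growth of vehicle-only cultures of the same strain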; settings: S. cerevisiae rad50 strain growth inhibition, hits give high values
# Method in brief: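 Cells are treated with compound, grown, and their growth is then scored against vehicle-only cultures of the same repair-deficient yeast strain.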
# [2] = NCI Yeast Anticancer Drug Screen. Data for the mec2-1 strain (AID 157); settings: S. cerevisiae mec2-1 strain, hits give high values
# Method in brief: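 Growth inhibition is read against vehicle-treated controls after compound exposure of the mec2-1 yeast strain, which is defective in DNA damage repair or cell cycle control.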
# [3] = NCI Yeast Anticancer Drug Screen. Data for the sgs1 mgt1 strain (AID 161);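 note: 0% = growth of cultures given vehicle only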; settings: S. cerevisiae sgs1 mgt1 strain, hits give high values
# Method in brief: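 Growth of a repair-deficient yeast mutant was monitored after compound treatment and expressed as inhibition relative to vehicle-treated cultures.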
# [4] = NCI Yeast Anticancer Drug Screen. Data for the cln2 rad14 strain (AID 165);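 note: 0% = growth equal to vehicle treated cultures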; settings: S. cerevisiae cln2 rad14 strain, hits give high values
# Method in brief: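 Growth inhibition, relative to vehicle-treated controls, is the read-out. The test organism is a yeast strain with defined genetic alterations, cln2 rad14.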
# [5] = NCI Yeast Anticancer Drug Screen. Data for the bub3 strain (AID 167); settings: S. cerevisiae bub3 mutant strain, hits give high values
# Method in brief: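 Part of a panel of yeast mutants defective in DNA damage repair or cell cycle regulation. Each strain is grown with compound, and inhibition is calculated relative to solvent-treated cultures.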
# [6] = NCI Yeast Anticancer Drug Screen. Data for the mlh1 rad18 strain (AID 175); settings: S. cerevisiae mlh1 rad18 strain growth inhibition, hits give high values
# Method in brief: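 Cells of a genetically altered yeast strain, deficient in DNA damage repair, were treated with compound. Their growth was then compared with that of vehicle-treated cultures to give inhibition.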
# [7] = at 5.0 µM (retest, dose inferred, filed as 0.5)
# [8] = at 50.0 µM (retest, dose inferred, filed as 5.0)
SMILES,"growth inhibition [1, 7]","growth inhibition [1, 8]",growth inhibition ([1]; at 50.0 µM),"growth inhibition [2, 7]","growth inhibition [2, 8]",growth inhibition ([2]; at 50.0 µM),"growth inhibition [3, 7]","growth inhibition [3, 8]",growth inhibition ([3]; at 50.0 µM),"growth inhibition [4, 7]","growth inhibition [4, 8]",growth inhibition ([4]; at 50.0 µM),"growth inhibition [5, 7]","growth inhibition [5, 8]",growth inhibition ([5]; at 50.0 µM),"growth inhibition [6, 7]","growth inhibition [6, 8]",growth inhibition ([6]; at 50.0 µM)
COc1ccc(C2=C(Cl)C(=O)N(c3ccc(OC)cc3)C(=O)C2(Cl)Cl)cc1,8%,82% (active),85.6% (active),-10%,87% (active),97.8% (active),9%,88% (active),67.1%,-4%,42%,56.8%,-8%,84% (active),94.9% (active),6%,71% (active),95.8% (active)
O=C1c2ccccc2-c2cc([N+](=O)[O-])c([N+](=O)[O-])cc21,16%,99% (active),93.2% (active),19%,45%,98.6% (active),21%,99% (active),96% (active),-15%,90% (active),90% (active),7%,99% (active),98.7% (active),5%,98% (active),98.3% (active)
N=Nc1c(OC(=O)Nc2ccccc2)[nH]c2ccccc12,-3%,67%,8.65%,20%,63%,-6.3%,-1%,69%,13.8%,9%,40%,63.9%,1%,84% (active),31.9%,-3%,85% (active),71.5% (active)
CC(=O)c1nc2ccccc2n1C(C)C(=O)c1ccccc1 (configuration not stated),39%,37%,16.9%,23%,34%,21.6%,18%,74% (active),68.4%,33%,24%,6.15%,-7%,35%,37.5%,18%,30%,-1.7%
Cc1ccc(C)c(NC(=O)/C(=N\NC(N)=S)C(C#N)c2ccccc2)c1 (configuration not stated),5%,13%,-14.3%,6%,6%,12.8%,2%,12%,15.6%,-1%,-4%,28%,10%,2%,5.75%,1%,6%,69.2%
c1ccc([Si](C[CH2][Sn]([c]2ccccc2)([c]2ccccc2)[c]2ccccc2)(c2ccccc2)c2ccc([Si](C[CH2][Sn]([c]3ccccc3)([c]3ccccc3)[c]3ccccc3)(c3ccccc3)c3ccccc3)cc2)cc1,99% (active),98% (active),77.3% (active),99% (active),99% (active),89.5% (active),100% (active),98% (active),71.9% (active),99% (active),98% (active),83.8% (active),99% (active),98% (active),97.6% (active),99% (active),98% (active),73.1% (active)
COc1ccc(/C(C#N)=C/c2ccncc2)cc1,1%,28%,73.2% (active),-49%,14%,39.2%,-2%,28%,68%,4%,23%,46.4%,7%,67%,77.4% (active),-3%,28%,51.3%
CC1=C(CO)C(=O)O[C@@H]([C@@H](C)[C@H]2CC[C@H]3[C@@H]4C[C@@H](O)C5=CC=CC(=O)[C@]5(C)[C@H]4CC[C@]23C)C1,-2%,41%,71.2% (active),-24%,49%,46%,-1%,-6%,85.8% (active),-1%,47%,55.2%,0%,40%,60.6%,-22%,36%,90.5% (active)
ClCc1ccc2oc3ccccc3c2c1,-5%,8%,30%,1%,0%,17.1%,-12%,-4%,27.9%,-1%,-8%,43.5%,2%,-7%,-23.6%,-3%,5%,68.6%
CCC12C=CCN3CC[C@@]4(c5cc([C@@]6(C(=O)OC)C[C@@H]7CN(CCc8c6[nH]c6ccccc86)C[C@](O)(CC)C7)c(OC)cc5N(C)[C@H]4[C@@](O)(C(=O)OC)[C@@H]1OC(=O)CCCCCCCCCCCN1C(=O)C=CC1=O)[C@H]32 (some centres not stated),16%,98% (active),88.5% (active),42%,99% (active),92.4% (active),35%,98% (active),92.7% (active),16%,95% (active),90.5% (active),-23%,96% (active),91% (active),32%,98% (active),91.5% (active)
O=c1oc2ccccc2c(O)c1/C=N/C(=S)NCCc1ccccc1,29%,88% (active),-11.6%,30%,95% (active),-22.4%,32%,92% (active),-6.05%,26%,40%,-27.8%,44%,96% (active),-10.2%,32%,93% (active),-5.75%
COc1cc(-c2nn3c(=O)n(-c4ccc(Cl)cc4)c(=O)nc3s2)cc(OC)c1OC,6%,-2%,30.8%,0%,18%,-0.6%,1%,4%,20.9%,7%,-7%,24%,1%,17%,3.3%,-2%,3%,2.35%
O=C1C(=O)c2cc(Br)cc([N+](=O)[O-])c2-c2ccc(Br)cc21,68%,96% (active),95.5% (active),52%,96% (active),98.3% (active),83% (active),93% (active),97.1% (active),21%,92% (active),96.6% (active),38%,94% (active),98.3% (active),89% (active),97% (active),98.4% (active)
C[n+]1c(/C=C/c2ccc(Cl)cc2)sc2ccccc21,-4%,36%,60.5%,-6%,51%,51.9%,-11%,36%,73% (active),1%,28%,75.2% (active),-12%,34%,29.6%,11%,50%,78.8% (active)
CC1=C(C)CC(C#N)(C#N)C(C#N)(C#N)C1,-12%,80% (active),83.9% (active),10%,92% (active),79.6% (active),-13%,80% (active),82.2% (active),-18%,86% (active),38.1%,30%,97% (active),58.7%,6%,97% (active),75.3% (active)
CC(C)=CCC(CC=C(C)C)c1ccncc1 (tested in a mixture with another compound),16%,99% (active),99.2% (active),15%,99% (active),99.5% (active),-92%,100% (active),99.5% (active),5%,98% (active),99.4% (active),21%,99% (active),98.8% (active),49%,99% (active),99.5% (active)
Oc1ccc2c(ccc3ccccc32)c1,1%,98% (active),97.5% (active),-4%,100% (active),97.3% (active),0%,91% (active),99.4% (active),-3%,99% (active),99% (active),4%,88% (active),99% (active),-1%,99% (active),99.2% (active)
Cc1ccc(S(=O)(=O)CC2(Br)Cc3ccccc3C2=O)cc1 (configuration not stated),79% (active),99% (active),97.3% (active),76% (active),99% (active),98.8% (active),86% (active),99% (active),99.1% (active),24%,99% (active),98.2% (active),85% (active),99% (active),99% (active),75% (active),98% (active),98.5% (active)
CCCCCCCCCCCC(=O)N(CCOC(=O)c1ccco1)CCOC(=O)c1ccco1,46%,96% (active),99% (active),43%,99% (active),99% (active),31%,98% (active),99.2% (active),29%,98% (active),98.5% (active),34%,96% (active),97.8% (active),34%,97% (active),98.8% (active)
